Where “and” joins values, the source holds several entries; their conditions need not be identical. Equal values may be shown once. Results filed as inconclusive are left out. Calls of active or inactive are those of the source. Calls come from the whole dose curve; as a rule, active = well fitted inhibition curve with a large enough effect in the repeat runs; inconclusive = weak or mixed curves; inactive = no such curve, though single readings can be large or run the other way.
What follows are compounds tested against Cytochrome P450 2C19 (Homo sapiens) (UniProt P33261) (assay: Cytochrome P450 Family 2 Subfamily C Member 19 (CYP2C19) small molecule antagonists: luciferase reporter qHTS assay (AID 1671197; note: nearly all actives have a fitted effect of over 65% in size)). Details: P450-Glo CYP2C19 enzyme, luciferin luminescence, 1 h; series mostly up to 115 µM.
Cytochrome P450 2C19 (Homo sapiens), sequence (P33261 whole entry, looked up): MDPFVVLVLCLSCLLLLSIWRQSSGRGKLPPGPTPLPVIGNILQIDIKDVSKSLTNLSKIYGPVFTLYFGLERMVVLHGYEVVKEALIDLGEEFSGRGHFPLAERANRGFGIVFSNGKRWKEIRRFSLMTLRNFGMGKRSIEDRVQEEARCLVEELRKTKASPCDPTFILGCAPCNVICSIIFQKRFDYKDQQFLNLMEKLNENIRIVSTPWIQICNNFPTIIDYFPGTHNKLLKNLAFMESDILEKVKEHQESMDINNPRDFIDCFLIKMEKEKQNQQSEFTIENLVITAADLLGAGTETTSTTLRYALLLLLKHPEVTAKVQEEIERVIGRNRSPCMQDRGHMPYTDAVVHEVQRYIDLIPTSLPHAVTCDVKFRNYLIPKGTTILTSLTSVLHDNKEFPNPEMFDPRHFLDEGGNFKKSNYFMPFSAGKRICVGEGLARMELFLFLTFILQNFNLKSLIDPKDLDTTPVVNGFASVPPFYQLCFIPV
In short: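 Compounds were tested on CYP2C19 activity via proluciferin conversion to luciferin. The 37C, 1 h reaction followed NADPH addition; detection reagent stopped it.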
Potency is the fitted concentration of half-maximal effect.

For `Oc1ccc([C@H]2CNCc3c2ccc(O)c3O)cc1O`, which Potency is on record?
The Potency was 38.9 µM (active).

With `CO/N=C(\C(=O)OC)c1ccccc1CO/N=C(\C)c1cccc(C(F)(F)F)c1` as the compound, how does the Potency read?
Its Potency is 3.56 µM (active).

For `CCOP(=O)(Sc1ccccc1)Sc1ccccc1`, which Potency is on record?
The Potency was 8.94 µM (active).

Which Potency does the source give for `FC(F)C(F)(F)OCC(Cn1cncn1)c1ccc(Cl)cc1Cl` (configuration not stated) here?
The Potency was 0.0199 µM (active).

`COc1ccc2[nH]cc(CCN(C(C)C)C(C)C)c2c1` was tested. Which Potency did it give?
The Potency was “inactive”.

With `C[C@H]1[C@H](c2ccc(Cl)cc2)SC(=O)N1C(=O)NC1CCCCC1` as the compound, how does the Potency read?
The Potency was 5.03 µM (active).

How did the Potency turn out when `CCOP(=O)(OCC)Oc1nc(Cl)c(Cl)cc1Cl` was run?
Its Potency is 3.15 µM (active).

For `c1ccc(Nc2ccc(Nc3ccccc3)cc2)cc1`, which Potency is on record?
Its Potency is 12.6 µM (active).

With `c1csc(-c2ccc(-c3cccs3)s2)c1` as the compound, how does the Potency read?
Its Potency is 17.8 µM (active).

Which Potency does the source give for `CCCCCCC[CH2][Sn]([Cl])([Cl])[CH2]CCCCCCC` here?
The Potency was “inactive”.

How did the Potency turn out when `Nc1ccc(N=Nc2ccccc2)cc1` was run?
Its Potency is 12.6 µM (active).

`Clc1ccc(C(c2ccc(Cl)cc2)C(Cl)Cl)cc1` was tested. Which Potency did it give?
Its Potency is 181 nM (active) and 113 nM (active).

How did the Potency turn out when `S=C=NCCc1ccccc1` was run?
The Potency was 20.1 µM (active).

For `N#Cc1c[nH]cc1-c1cccc2c1OC(F)(F)O2`, which Potency is on record?
Its Potency is 5.64 µM (active).

`c1ccc(N=NNc2ccccc2)cc1` was tested. Which Potency did it give?
The Potency was 23.2 µM (active) and 50.2 µM (active).

For `O=C1C(Cl)=C(Cl)C(=O)C(Cl)=C1Cl`, which Potency is on record?
Its Potency is 7.94 µM (active) and 11.2 µM (active).

How did the Potency turn out when `ClC1=C(Cl)[C@]2(Cl)[C@@H]3[C@H]4C[C@H]([C@@H]5O[C@H]45)[C@@H]3[C@@]1(Cl)C2(Cl)Cl` was run?
Its Potency is 63.3 µM (active).

What follows are compounds tested against Cytochrome P450 2C9 (Homo sapiens) (UniProt P11712) (assay: Cytochrome P450 Family 2 Subfamily C Member 9 (CYP2C9) small molecule antagonists: luciferase reporter qHTS assay (AID 1671198; note: nearly all actives have a fitted effect of over 50% in size)). Details: P450-Glo CYP2C9 enzyme assay, luciferin luminescence; series mostly up to 115 µM.
Cytochrome P450 2C9 (Homo sapiens), sequence (P11712 whole entry, looked up): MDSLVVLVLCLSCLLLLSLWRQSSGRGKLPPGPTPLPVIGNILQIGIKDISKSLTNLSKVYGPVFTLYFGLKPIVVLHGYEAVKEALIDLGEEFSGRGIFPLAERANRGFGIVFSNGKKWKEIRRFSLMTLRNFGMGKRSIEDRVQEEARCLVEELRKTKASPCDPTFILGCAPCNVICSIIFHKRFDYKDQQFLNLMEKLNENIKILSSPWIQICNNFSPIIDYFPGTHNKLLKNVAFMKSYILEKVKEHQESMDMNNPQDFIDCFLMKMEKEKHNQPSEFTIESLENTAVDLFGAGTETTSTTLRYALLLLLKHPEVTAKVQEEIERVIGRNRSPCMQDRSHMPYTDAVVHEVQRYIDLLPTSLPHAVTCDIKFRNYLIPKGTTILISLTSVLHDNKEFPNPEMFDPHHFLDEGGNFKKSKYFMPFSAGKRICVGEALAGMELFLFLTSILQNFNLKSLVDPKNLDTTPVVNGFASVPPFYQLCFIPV
In short: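 P450-Glo proluciferin substrate with CYP2C9 enzyme; 10 min RT preincubation, then NADPH regeneration 1 h at 37C; luciferin detection reagent 20 min RT, luminescence in relative luminescence units.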

Which Potency does the source give for `CCCC[N+]1(C)CCCC1` (tested in a mixture with another compound) here?
The Potency was “inactive”.

`Cc1ccccc1OP(=O)(Oc1ccccc1C)Oc1ccccc1C` was tested. Which Potency did it give?
Its Potency is 5.66 µM (active).

How did the Potency turn out when `CC(C)(C)c1ccc(OP(=O)(Oc2ccccc2)Oc2ccccc2)cc1` was run?
Its Potency is 5.06 µM (active).

For `C[C@]12Cc3cn[nH]c3C[C@@H]1CC[C@@H]1[C@@H]2CC[C@@]2(C)[C@H]1CC[C@]2(C)O`, which Potency is on record?
The Potency was 0.977 µM (active).

With `CCOP(=S)(NC(C)C)Oc1ccccc1C(=O)OC(C)C` (configuration not stated) as the compound, how does the Potency read?
The Potency was 1.42 µM (active).

`Cc1cc(C2CC2)nc(Nc2ccccc2)n1` was tested. Which Potency did it give?
Its Potency is 63.3 µM (active).

How did the Potency turn out when `CC1=C2C[C@H]3[C@@H](CC=C4C[C@@H](O)CC[C@@]43C)[C@@H]2CC[C@]12O[C@@H]1C[C@H](C)CN[C@H]1[C@H]2C` was run?
The Potency was “inactive”.

For `Cc1ccc2cc3c(ccc4ccccc43)c3c2c1CC3`, which Potency is on record?
Its Potency is 5.65 µM (active).

`O=S1OCC2C(CO1)C1(Cl)C(Cl)=C(Cl)C2(Cl)C1(Cl)Cl` (configuration not stated) was tested. Which Potency did it give?
Its Potency is 35.6 µM (active) and 31.7 µM (active).

With `CN1C2CCC(C)(C)C1CC(OC(=O)C(O)(c1cccs1)c1cccs1)C2` (configuration not stated) as the compound, how does the Potency read?
The Potency was “inactive”.

For `COP(=O)(OC)Oc1ccc([N+](=O)[O-])cc1`, which Potency is on record?
The Potency was “inactive”.

With `CCCCCCCc1ccc(O)cc1` as the compound, how does the Potency read?
The Potency was 35.6 µM (active).

How did the Potency turn out when `CCN(CC)CCc1c[nH]c2ccccc12` was run?
Its Potency is “inactive”.

For `C#CCC1=C(C)C(OC(=O)C2C(C=C(C)C)C2(C)C)CC1=O` (configuration not stated), which Potency is on record?
Its Potency is 12.5 µM (active).

`CN1CCc2cc(Cl)c(O)cc2[C@H]2c3ccccc3CC[C@@H]21` was tested. Which Potency did it give?
Its Potency is “inactive”.

`CSC1=N[C@@](C)(c2ccccc2)C(=O)N1Nc1ccccc1` was tested. Which Potency did it give?
The Potency was 35.6 µM (active).

How did the Potency turn out when `O=[N+]([O-])c1cccc2cccc([N+](=O)[O-])c12` was run?
Its Potency is “inactive”.

With `Oc1ccc([C@H]2CNCc3c2ccc(O)c3O)cc1O` as the compound, how does the Potency read?
Its Potency is 13.8 µM (active).

With `CO/N=C(\C(=O)OC)c1ccccc1CO/N=C(\C)c1cccc(C(F)(F)F)c1` as the compound, how does the Potency read?
The Potency was 8.94 µM (active).

With `CCOP(=O)(Sc1ccccc1)Sc1ccccc1` as the compound, how does the Potency read?
Its Potency is 28.3 µM (active).

With `FC(F)C(F)(F)OCC(Cn1cncn1)c1ccc(Cl)cc1Cl` (configuration not stated) as the compound, how does the Potency read?
Its Potency is 1.77 µM (active).

Which Potency does the source give for `COc1ccc2[nH]cc(CCN(C(C)C)C(C)C)c2c1` here?
Its Potency is “inactive”.

With `C[C@H]1[C@H](c2ccc(Cl)cc2)SC(=O)N1C(=O)NC1CCCCC1` as the compound, how does the Potency read?
The Potency was 10 µM (active).

How did the Potency turn out when `CCOP(=O)(OCC)Oc1nc(Cl)c(Cl)cc1Cl` was run?
The Potency was 35.4 µM (active).

For `c1ccc(Nc2ccc(Nc3ccccc3)cc2)cc1`, which Potency is on record?
Its Potency is 11.2 µM (active).

For `c1csc(-c2ccc(-c3cccs3)s2)c1`, which Potency is on record?
Its Potency is 10 µM (active).

How did the Potency turn out when `Nc1ccc(N=Nc2ccccc2)cc1` was run?
The Potency was 12.6 µM (active).

`Clc1ccc(C(c2ccc(Cl)cc2)C(Cl)Cl)cc1` was tested. Which Potency did it give?
The Potency was 5.11 µM (active) and 6.33 µM (active).

Which Potency does the source give for `CCN(CC)Cc1nccn1-c1ccc([N+](=O)[O-])cc1C(=O)c1ccccc1Cl` here?
Its Potency is “inactive”.

For `C=Cc1cccc(CCl)c1`, which Potency is on record?
Its Potency is “inactive”.

`S=C=NCCc1ccccc1` was tested. Which Potency did it give?
The Potency was 17.9 µM (active).

For `N#Cc1c[nH]cc1-c1cccc2c1OC(F)(F)O2`, which Potency is on record?
The Potency was 20 µM (active).

With `c1ccc(N=NNc2ccccc2)cc1` as the compound, how does the Potency read?
The Potency was 26 µM (active) and 31.7 µM (active).

How did the Potency turn out when `CN1CCc2cc3c(cc2C1O)OCO3` (configuration not stated) was run?
The Potency was “inactive”.

With `O=C1C(Cl)=C(Cl)C(=O)C(Cl)=C1Cl` as the compound, how does the Potency read?
Its Potency is 5.01 µM (active) and 8.94 µM (active).
